Experimental findings from the supplement of paper PMC12339681 are described below.

Counter-ions that a name gives are not always drawn.

This assay concerns PBMC-derived induced microglia-like cells (piMGLC). Nature of the assay: synaptosome phagocytic index relative to DMSO control (fraction of DMSO); higher = more phagocytosis. As to conditions: concentration: 10 uM (2 uM for compounds listed in Table S2); pretreatment time: 24 h; assay time: 3 h.
Take `CN1CCN2c3ncccc3Cc3ccccc3C2C1` (configuration not stated) [Mirtazapine]: the synaptosome phagocytic index was determined as 1.1. `CCN(CC)CC(=O)Nc1c(C)cccc1C` [Lidocaine_(hydrochloride)]: the synaptosome phagocytic index came out at 0.925. The result for `Cn1ncc(-c2nn(C)c3ncnc(N4CCC4)c23)c1-c1ccc(C(F)(F)F)cc1` reads 0.505; that for `NC(=O)[C@H](Cc1c[nH]c2ccccc12)NC(=O)CNC(=O)[C@H](CCCN=C(N)N)NC(=O)[C@@H]1C[C@@H](O)CN1C(=O)[C@@H](N)Cc1ccc(F)cc1` [Nemifitide_(diTFA)], 0.903.

With `Nc1nc2c(ncn2COC(CO)CO)c(=O)[nH]1` [Ganciclovir], the synaptosome phagocytic index came to 0.98. Then `CCCN(CCc1cccs1)[C@H]1CCc2c(O)cccc2C1` [Rotigotine], with 0.995; and `CNC(=O)c1cc(Oc2ccc3nc(N[C@@H]4CCCC[C@H]4O)sc3c2)ccn1`, with 1.21; and `CNCCC=C1c2ccccc2CCc2ccccc21` [Nortriptyline_(hydrochloride)], with 0.487. The result for `CC1=C(/C=C/C(C)=C/C=C/C(C)=C/C(=O)O)C(C)(C)CCC1` [Retinoic_acid] reads 0.339; that for `CCc1cccc2c3c([nH]c12)C(CC)(CC(=O)O)OCC3` (configuration not stated) [Etodolac], 1.01. Then `NC(=O)OCC(COC(N)=O)c1ccccc1` [Felbamate], with 0.618; and `Cc1cnc(-c2cc(N3CCN(C(=O)CCS(C)(=O)=O)CC3)ncc2Cl)c(C)c1`, with 0.665; and `O=C(c1ccc(F)cc1)N1CCC[C@H](c2nc(-c3ccc(F)cc3)no2)C1`, with 0.938. `Cc1cc(=O)n(-c2ccccc2)n1C` [Antipyrine]: the synaptosome phagocytic index worked out at 0.601.

For `Nc1cccc2c1CN(C1CCC(=O)NC1=O)C2=O` (configuration not stated) [Lenalidomide], the synaptosome phagocytic index is 1.11.

`CCCCN1C[C@H](O)[C@@H](O)[C@H](O)[C@H]1CO` [Miglustat_(hydrochloride)]: the synaptosome phagocytic index is 1.04. Then `OCCN1CCN(CCCN2c3ccccc3Sc3ccc(Cl)cc32)CC1` [Perphenazine], with 0.197; and `C[C@@H](C(=O)O)c1ccc(-c2ccccc2)c(F)c1` [Tarenflurbil], with 1.11; and `CC1(C)O[C@@H]2[C@@H](CO[C@@]3(COS(N)(=O)=O)OC(C)(C)O[C@@H]23)O1` [Topiramate], with 1.08. The result for `CC(C)[C@H]1C(=O)N[C@@H](CCCNC(=N)N)C(=O)NCC(=O)N[C@@H](CC(=O)O)C(=O)N[C@H](Cc2ccccc2)C(=O)N1C` [Cilengitide] reads 1.09; that for `Cc1nc(-c2cccnc2)sc1C(=O)Nc1ccccc1-c1cn2c(CN3CCOCC3)csc2n1`, 0.157; that for `COc1ncc(F)cc1CNc1ccc(Cc2c[nH]c3ncc(C)cc23)c(F)n1`, 0.951. For the compound `COc1cc2c(N3CCN(C(=O)Nc4ccc(OC(C)C)cc4)CC3)ncnc2cc1OCCCN1CCCCC1` [Tandutinib], the synaptosome phagocytic index was found to be 0.936.

With `O=c1[nH]c2cc(Cl)ccc2c(O)c1-c1cccc(Oc2ccccc2)c1`, the synaptosome phagocytic index stood at 1.18. The result for `CCN(CC)C(=O)C1(c2ccccc2)CC1CN` (configuration not stated) [Milnacipran_(hydrochloride)] reads 1.35; that for `CNNCc1ccc(C(=O)NC(C)C)cc1` [Procarbazine_(Hydrochloride)], 1.1; that for `Nc1nc(NC2CC2)c2ncn([C@H]3C=C[C@@H](CO)C3)c2n1` [Abacavir], 1.15.

With `C[C@]1(c2nc3c(C(N)=O)cccc3[nH]2)CCCN1` [Veliparib], the synaptosome phagocytic index amounted to 0.721. Then `CN1C2CCCC1CC(NC(=O)c1nn(C)c3ccccc13)C2` (configuration not stated) [Granisetron_(Hydrochloride)], with 0.891; and `CC(=O)Nc1nnc(S(N)(=O)=O)s1` [Acetazolamide], with 1.03. Then `CCCCCCCCCC(=O)O` [Decanoic_acid], with 1.32; and `O=C(c1ccc(Cl)cc1)N(Cc1ccccc1)C1CCCCC1`, with 0.616. On to `C[N+]1([O-])CCN(C2=Nc3cc(Cl)ccc3Nc3ccccc32)CC1` [Clozapine_N-oxide_(dihydrochloride)], for which the synaptosome phagocytic index was found to be 0.606.

On to `CCCCN1CCCCC1C(=O)Nc1c(C)cccc1C` (configuration not stated) [Bupivacaine_(hydrochloride)], for which the synaptosome phagocytic index was found to be 0.836.

For `OC1(CN2CCC(COc3noc4cccc(O[C@@H]5CCOC5)c34)CC2)CCOCC1`, the synaptosome phagocytic index is 0.793.

As for `CCN1CCN(Cc2ccc(-c3cc4c(N[C@H](C)c5ccccc5)ncnc4[nH]3)cc2)CC1`, the synaptosome phagocytic index is 0.0989. The result for `CC(C)NCC(O)COc1cccc2ccccc12` (configuration not stated) [Propranolol_(hydrochloride)] reads 1.1.
